From PubChem BioAssay
“And” between values parts separate entries of the source, which are not always exact repeats. Identical values can stand only once. The source made the active and inactive calls.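 The calls were made as follows, unless noted: active = thallium flux through the channel raised or lowered by more than 3 SD from vehicle-only wells, actives on both sides; inactive = the rest.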

What was measured:
[1] = test system: Hepatitis C virus NS3 helicase; test: HCV NS3 helicase inhibitors, primary screen, biochemical, fluorescence polarization, NIH Clinical Collection (AID 743270; call rule not given here); details: NS3 helicase binding to Cy5-dT15 DNA, stronger effect = higher value, concentration not given here
[2] = biological target: Single-stranded DNA-binding protein (Escherichia coli (strain K12)) (UniProt P0AGE0); test: E. coli SSB displacement from DNA, counter-screen for HCV NS3 helicase inhibitor project, biochemical, fluorescence polarization, NIH Clinical Collection (AID 743271; in the data active = inhibition above about 28%); details: stronger effect = higher value, concentration not given here
[3] = fluorescence interference in NS3h assay format, artefact control for HCV NS3 helicase inhibitor project, biochemical, NIH Clinical Collection (AID 743272; call rule not given here;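 also: HCV NS3 helicase with a Cy5 labelled single stranded DNA probe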); details: fluorescence interference counterscreen, stronger effect = lower value
[4] = stimulators of nuclear beta-catenin in C2C12, primary screen, imaging, WNT3A-conditioned medium, mouse C2C12, NPC library (AID 1117326; in the data active = nuclear beta-catenin stimulation mostly above about 4.2%, no sharp cut-off; inactive = mostly below about 10%); details: stronger effect = higher value
[5] = stimulators of insulin release from INS-1E, primary screen, cell-based, 5 mM glucose, NPC library (AID 1117329;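 active = compound raises insulin release from rat beta cells at 5 mM glucose, no numeric limit stated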); details: rat INS-1E insulin secretion, at 10 µM, stronger effect = higher value
[6] = growth inhibition of GSK3B-pretreated HCT116 cells – cell-based, CellTiter-Glo, 0.2 to 20 µM (AID 1117336;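 active = compounds lowering colon cancer cell viability after pretreatment blocking the GSK3B kinase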); details: HCT116 viability after GSK3B inhibitor, at 20 µM, stronger effect = higher value
[7] = inhibition of endothelial tube formation, primary screen, imaging, VEGF stimulated, CD31 staining, tube area, NPC library (AID 1117340;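 active = compound that reduces growth-factor-driven endothelial tube area in a mixed cell culture, no cutoff stated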); details: VEGF-stimulated ADSC/ECFC co-culture, at 10 µM, stronger effect = higher value
[8] = glucagon-like peptide 1 release enhancers, primary assay, NCI-H716 cell line, NPC library (AID 1117341;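 active = compound raises GLP1 secretion from the human gut endocrine cells, with no numeric limit stated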); details: NCI-H716 cells, at 10 µM, stronger effect = higher value
[9] = HCT116 colon cancer cell growth inhibition, primary screen, CellTiter-Glo luminescence, NPC library (AID 1117342;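 active = compounds that lower survival of HCT116 colon cancer cells in the luminescence readout, no numeric limit stated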); details: at 20 µM (top of the series)
[10] = CellTiter-Glo luminescent readout of SW480 viability loss, NPC library primary (AID 1117343;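 active = compounds that lower viability of the colon cancer cells in the luminescence readout, with no numeric limit stated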); details: CellTiter-Glo luminescence; at 20 µM (top of the series)
[11] = decreased DLD-1 cellular survival, CellTiter-Glo luminescent readout, NPC compound collection, primary HTS (AID 1117346;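 active = compounds that lower survival of DLD-1 colon cancer cells in the luminescence readout, no cutoff given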); details: DLD-1 viability, CellTiter-Glo luminescence; at 20 µM (top of the series)
[12] = biological target: 6-phosphogluconate dehydrogenase, decarboxylating (Homo sapiens) (UniProt P52209); test: 6PGD enzyme inhibitors, primary screen, biochemical, human, recombinant enzyme, NADPH absorbance (AID 1159550;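 active = at least 20% inhibition of 6-phosphogluconate dehydrogenase activity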); details: recombinant 6PGD, NADPH absorbance 341 nm; at 10 µM; stronger effect = higher value
[13] = sensitizers of A549 cells to miR-34 induction, primary screen, imaging, A549 dox-inducible miR-34, nuclei and caspase counts (AID 1347080;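 active = compounds whose cell count with miR-34 switched on is under 0.7 times the count with it off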); details: A549 miR-34 inducible, Hoechst nuclei count, 48 h
[14] = survival rescue of mitochondrial mutant cells in low glucose, primary screen, MELAS cybrids, Rieske KO mouse fibroblasts, CellTiter-Glo (AID 1508586;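 active = mean z-score across replicates of 1.96 or higher in either the MELAS or the Rieske mutant cell line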;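 also: z relative to plate mean and SD of compound and empty wells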)
[15] = biological target: NAD(+) hydrolase SARM1 (Homo sapiens) (UniProt Q6SZW1); test: SARM1 TIR NADase inhibitors, cell lysate, NAD-Glo luminescence (AID 1508614;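 active = compound whose remaining NAD level is above about 45 nM, limit read from the data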;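 also: higher remaining NAD means stronger inhibition of SARM1 NADase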); details: SAM-TIR HEK293T lysate NADase, at 1 µM, stronger effect = higher value
[16] = biological target: Mitogen-activated protein kinase 7 (Homo sapiens) (UniProt Q13164); test: ERK5 transactivation activators in reporter cells, primary screen, cell-based, HTS (AID 1508626;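 active = luciferase signal above three times the same-plate solvent-only control wells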;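 also: luciferase driven by Gal4-ERK5 fusion binding five Gal4 sites before minimal TATA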); details: HeLa Gal4-ERK5 transactivation, 18 h, at 5 µM, stronger effect = higher value
F380Y = test: modulators of BK channel variants, profiling panel, selectivity assay, cell-based, U2OS BacMam, thallium flux, beta subunits (AID 1259406); details: at 30 µM;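 also: initial slope of Thallos dye fluorescence rise after thallium is added; log ratio against the mean of 0.3% DMSO vehicle wells on the same plate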
F380Y/beta2Delta = test: as above; details: at 30 µM
[17] = biological target: Calcium-activated potassium channel subunit alpha-1 (Homo sapiens) + Leucine-rich repeat-containing protein 26 (Homo sapiens) (UniProt Q12791+Q2I0M4); test: as above; details: F380Y/Slo1WT/gamma1, at 30 µM
[18] = differential killing of epithelial or mesenchymal cells, primary screen, imaging, PC-3E GFP, TEM4-18 mCherry, co-culture (AID 1345086;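 active = compounds killing one labelled cell type while sparing the other, by normalised counts and ratio limits, not self-fluorescent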;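 also: cells exposed to compound for 72 h before imaging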;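 as to red/green cell ratio (normalised): normalised mesenchymal count divided by normalised epithelial count so high means epithelial killing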); details: imaging cell counts, at 1 µM
[19] = stronger effect = lower value, cell number ratio, induced over uninduced
[20] = measured here: relative caspase fold change +Dox/-Dox
[21] = measured here: total cells with miR-34 induction, stronger effect = lower value
[22] = measured here: total cells without miR-34 induction
[23] = MELAS cybrid survival, CellTiter-Glo 48 h, stronger effect = higher value
[24] = Rieske KO mouse fibroblast survival, CellTiter-Glo 72 h

6-phosphogluconate dehydrogenase, decarboxylating (Homo sapiens), sequence (P52209 whole entry, looked up): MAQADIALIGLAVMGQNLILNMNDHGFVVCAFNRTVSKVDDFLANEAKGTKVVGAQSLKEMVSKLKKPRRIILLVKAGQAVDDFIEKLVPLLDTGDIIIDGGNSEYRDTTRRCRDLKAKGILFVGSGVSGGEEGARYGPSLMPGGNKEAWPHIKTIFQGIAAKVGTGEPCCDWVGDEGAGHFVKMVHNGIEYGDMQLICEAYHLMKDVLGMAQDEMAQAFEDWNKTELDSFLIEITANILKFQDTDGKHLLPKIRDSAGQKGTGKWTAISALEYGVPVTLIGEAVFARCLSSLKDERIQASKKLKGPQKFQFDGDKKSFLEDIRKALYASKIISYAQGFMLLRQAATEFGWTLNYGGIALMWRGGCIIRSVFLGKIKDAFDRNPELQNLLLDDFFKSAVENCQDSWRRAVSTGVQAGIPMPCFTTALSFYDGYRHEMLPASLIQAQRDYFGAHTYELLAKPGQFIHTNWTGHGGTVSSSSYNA
Mitogen-activated protein kinase 7 (Homo sapiens), sequence (Q13164 whole entry, looked up, the tested form may be a part): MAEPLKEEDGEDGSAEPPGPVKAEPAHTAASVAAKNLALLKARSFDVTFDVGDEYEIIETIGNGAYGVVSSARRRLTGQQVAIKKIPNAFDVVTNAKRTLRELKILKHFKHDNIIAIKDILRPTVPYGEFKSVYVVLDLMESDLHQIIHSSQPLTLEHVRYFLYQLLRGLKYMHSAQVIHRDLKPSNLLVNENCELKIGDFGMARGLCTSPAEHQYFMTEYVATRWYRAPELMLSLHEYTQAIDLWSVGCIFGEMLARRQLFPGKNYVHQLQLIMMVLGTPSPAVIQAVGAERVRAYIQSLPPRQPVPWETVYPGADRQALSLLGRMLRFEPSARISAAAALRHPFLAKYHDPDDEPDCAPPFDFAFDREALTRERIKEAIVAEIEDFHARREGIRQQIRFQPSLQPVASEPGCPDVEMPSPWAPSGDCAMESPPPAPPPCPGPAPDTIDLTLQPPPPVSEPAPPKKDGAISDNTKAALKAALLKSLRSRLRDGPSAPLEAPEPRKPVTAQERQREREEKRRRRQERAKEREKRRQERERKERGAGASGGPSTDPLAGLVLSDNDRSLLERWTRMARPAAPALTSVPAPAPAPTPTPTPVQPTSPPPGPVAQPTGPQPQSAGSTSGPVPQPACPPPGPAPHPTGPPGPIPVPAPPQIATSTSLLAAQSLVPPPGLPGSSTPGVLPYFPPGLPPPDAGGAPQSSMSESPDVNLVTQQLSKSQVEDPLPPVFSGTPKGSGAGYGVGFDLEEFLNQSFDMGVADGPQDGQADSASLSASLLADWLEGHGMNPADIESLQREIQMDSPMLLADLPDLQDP
Calcium-activated potassium channel subunit alpha-1 (Homo sapiens) + Leucine-rich repeat-containing protein 26 (Homo sapiens), sequence (Q2I0M4 whole entry, looked up, one chain of several): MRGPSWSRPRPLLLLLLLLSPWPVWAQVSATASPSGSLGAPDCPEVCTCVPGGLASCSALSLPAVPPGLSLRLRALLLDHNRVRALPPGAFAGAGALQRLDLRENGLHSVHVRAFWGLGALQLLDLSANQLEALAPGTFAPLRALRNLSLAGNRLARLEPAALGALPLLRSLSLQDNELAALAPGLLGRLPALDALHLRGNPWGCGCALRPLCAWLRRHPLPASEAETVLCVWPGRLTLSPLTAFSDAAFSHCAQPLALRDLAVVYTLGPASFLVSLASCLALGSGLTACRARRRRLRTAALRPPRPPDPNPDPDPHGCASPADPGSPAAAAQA
NAD(+) hydrolase SARM1 (Homo sapiens), sequence (Q6SZW1 whole entry, looked up, the tested form may be a part): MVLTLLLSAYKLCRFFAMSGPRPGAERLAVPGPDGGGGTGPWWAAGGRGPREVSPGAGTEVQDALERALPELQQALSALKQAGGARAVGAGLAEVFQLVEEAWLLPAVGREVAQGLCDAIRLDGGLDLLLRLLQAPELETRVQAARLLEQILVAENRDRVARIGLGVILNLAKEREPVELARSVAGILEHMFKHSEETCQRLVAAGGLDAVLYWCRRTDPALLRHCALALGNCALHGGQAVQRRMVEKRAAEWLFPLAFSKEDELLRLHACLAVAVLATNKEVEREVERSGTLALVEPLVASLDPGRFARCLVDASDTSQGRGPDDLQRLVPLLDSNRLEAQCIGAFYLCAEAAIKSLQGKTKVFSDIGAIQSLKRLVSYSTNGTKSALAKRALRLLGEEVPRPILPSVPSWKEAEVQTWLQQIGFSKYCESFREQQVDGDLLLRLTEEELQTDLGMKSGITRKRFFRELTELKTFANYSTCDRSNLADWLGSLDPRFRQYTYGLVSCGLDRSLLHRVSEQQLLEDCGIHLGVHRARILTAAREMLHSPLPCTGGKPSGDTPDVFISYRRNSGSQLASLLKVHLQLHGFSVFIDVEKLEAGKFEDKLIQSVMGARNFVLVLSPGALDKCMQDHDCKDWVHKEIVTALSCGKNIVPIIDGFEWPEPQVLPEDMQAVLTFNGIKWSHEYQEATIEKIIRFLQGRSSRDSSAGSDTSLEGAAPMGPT

Compound: COc1cc([C@@H]2c3cc4c(cc3[C@H](O)[C@H]3COC(=O)[C@H]23)OCO4)cc(OC)c1OC
- inhibition [1]: -0.45% (inactive)
- inhibition [2]: 1.05% (inactive)
- fluorescence ratio [3]: 1.03 (inactive)
- nuclear beta-catenin stimulation ([4]; at 10 µM): 81% (active)
- nuclear beta-catenin stimulation ([4]; stimulation, at 2 µM): 77%
- insulin secretion stimulation [5]: 1.25% (inactive)
- viability decrease [6]: 102% (active)
- tube area decrease [7]: 109% (active)
- GLP1 secretion stimulation [8]: 2% (inactive)
- inhibition of viability [9]: 73.1% (active)
- viability decrease (inhibition) [10]: 49.9% (inactive)
- viability decrease (inhibition) [11]: 64% (active)
- inhibition [12]: 10.7% (inactive)
- fold change [13, 19]: 1.05 (inactive) and 1.04 (inactive) and 0.981 (inactive)
- fold change [13, 20]: 0.525 and 0.993 and 1.97
- cell count [13, 21]: 2300 and 1910 and 1870
- cell count [13, 22]: 2200 and 1830 and 1900
- z-score [14, 23]: -2.59 (inactive)
- z-score [14, 24]: 1.94
- remaining NAD [15]: 10 nM (inactive)
- luciferase signal [16]: 92 AU (inactive)
- log fold change Tl+ flux (F380Y): 0.0196 (inactive)
- log fold change Tl+ flux (F380Y/beta2Delta): 0.00366 (inactive)
- log fold change Tl+ flux [17]: 0.0135 (inactive)

Compound: O=C1[C@H](CC[C@H](O)c2ccc(F)cc2)[C@@H](c2ccc(O)cc2)N1c1ccc(F)cc1
- inhibition [1]: 2.77% (inactive)
- inhibition [2]: 3.75% (inactive)
- fluorescence ratio [3]: 0.95 (inactive)
- nuclear beta-catenin stimulation ([4]; at 10 µM): 4.5% (inactive)
- nuclear beta-catenin stimulation ([4]; stimulation, at 2 µM): -0.4%
- insulin secretion stimulation [5]: 6% (inactive)
- viability decrease [6]: 20.8% (inactive)
- tube area decrease [7]: 19.9% (inactive)
- GLP1 secretion stimulation [8]: 7.4% (inactive)
- inhibition of viability [9]: 32.6% (inactive)
- viability decrease (inhibition) [10]: 10.1% (inactive)
- viability decrease (inhibition) [11]: 18% (inactive)
- inhibition [12]: -1.06% (inactive)
- z-score [14, 23]: -0.744 (inactive)
- z-score [14, 24]: 0.307
- remaining NAD [15]: 10 nM (inactive)
- luciferase signal [16]: 44 AU (inactive)
- log fold change Tl+ flux (F380Y): 0.0275 (inactive)
- log fold change Tl+ flux (F380Y/beta2Delta): 0.0773 (inactive)
- log fold change Tl+ flux [17]: 0.0312 (inactive)

Compound: Cc1ccc(O)c([C@H](CCN(C(C)C)C(C)C)c2ccccc2)c1
- inhibition [1]: -4.36% (inactive)
- inhibition [2]: 1.44% (inactive)
- fluorescence ratio [3]: 0.97 (inactive)
- nuclear beta-catenin stimulation ([4]; at 10 µM): 0.8% (inactive)
- nuclear beta-catenin stimulation ([4]; stimulation, at 2 µM): 3.5%
- insulin secretion stimulation [5]: 30.8% (active)
- viability decrease [6]: 35.6% (inactive)
- tube area decrease [7]: -14% (inactive)
- GLP1 secretion stimulation [8]: 8.3% (inactive)
- inhibition of viability [9]: 44.4% (inactive)
- viability decrease (inhibition) [10]: 69.7% (active)
- viability decrease (inhibition) [11]: -2.4% (inactive)
- inhibition [12]: -2.71% (inactive)
- z-score [14, 23]: -0.175 (inactive)
- z-score [14, 24]: 0.484
- luciferase signal [16]: 64 AU (inactive)
- log fold change Tl+ flux (F380Y): 0.149 (active)
- log fold change Tl+ flux (F380Y/beta2Delta): 0.0454 (inactive)
- log fold change Tl+ flux [17]: 0.0595 (inactive)

Compound: Cc1onc(-c2ccccc2)c1-c1ccc(S(N)(=O)=O)cc1
- inhibition [1]: -1.19% (inactive)
- inhibition [2]: -2.41% (inactive)
- fluorescence ratio [3]: 0.93 (inactive)
- nuclear beta-catenin stimulation ([4]; at 10 µM): 1.5% (inactive)
- nuclear beta-catenin stimulation ([4]; stimulation, at 2 µM): 1.6%
- insulin secretion stimulation [5]: -0.9% (inactive)
- viability decrease [6]: -37.3% (inactive)
- tube area decrease [7]: 32.7% (inactive)
- GLP1 secretion stimulation [8]: 4.8% (inactive)
- inhibition of viability [9]: 33.5% (inactive)
- viability decrease (inhibition) [10]: 54% (active)
- viability decrease (inhibition) [11]: 32.5% (inactive)
- inhibition [12]: -1.63% (inactive)
- fold change [13, 19]: 0.904 (inactive) and 0.903 (inactive)
- fold change [13, 20]: 1.68 and 0.72
- cell count [13, 21]: 8880 and 8040
- cell count [13, 22]: 9820 and 8900
- z-score [14, 23]: -0.154 (inactive) and 0.659 (inactive)
- z-score [14, 24]: -0.131 and 0.628
- luciferase signal [16]: 64 AU (inactive)
- log fold change Tl+ flux (F380Y): 0.0649 (inactive)
- log fold change Tl+ flux (F380Y/beta2Delta): 0.0548 (inactive)
- log fold change Tl+ flux [17]: 0.00659 (inactive)

Compound: Nc1nc2ncc(CNc3ccc(C(=O)N[C@@H](CCC(=O)O)C(=O)O)cc3)nc2c(=O)[nH]1
- inhibition [1]: -2.27% (inactive)
- inhibition [2]: 11% (inactive)
- fluorescence ratio [3]: 0.92 (inactive)
- nuclear beta-catenin stimulation ([4]; at 10 µM): 0.8% (inactive)
- nuclear beta-catenin stimulation ([4]; stimulation, at 2 µM): 0.5%
- insulin secretion stimulation [5]: 2.4% (inactive)
- viability decrease [6]: -64.4% (inactive)
- tube area decrease [7]: 16.7% (inactive)
- GLP1 secretion stimulation [8]: -1.5% (inactive)
- inhibition of viability [9]: -2.33% (inactive)
- viability decrease (inhibition) [10]: 6.4% (inactive)
- viability decrease (inhibition) [11]: -8.5% (inactive)
- inhibition [12]: -0.853% (inactive)
- fold change [13, 19]: 0.937 (inactive) and 0.906 (inactive) and 0.91 (inactive)
- fold change [13, 20]: 1.68 and 0.997 and 3.41
- cell count [13, 21]: 10800 and 8990 and 11200
- cell count [13, 22]: 11600 and 9920 and 12300
- z-score [14, 23]: 0.332 (inactive)
- z-score [14, 24]: -0.293
- remaining NAD [15]: 10 nM (inactive)
- luciferase signal [16]: 188 AU (inactive)
- log fold change Tl+ flux (F380Y): -0.0861 (inactive)
- log fold change Tl+ flux (F380Y/beta2Delta): -0.000783 (inactive)
- log fold change Tl+ flux [17]: -0.00611 (inactive)

Compound: C[C@]12CCC(=O)C=C1CC[C@@H]1[C@@H]2[C@@H](O)C[C@@]2(C)[C@H]1CC[C@]2(O)C(=O)COC(=O)CCC(=O)O
- inhibition [1]: -1.36% (inactive)
- inhibition [2]: -0.48% (inactive)
- fluorescence ratio [3]: 1 (inactive)
- nuclear beta-catenin stimulation ([4]; at 10 µM): 0.9% (inactive)
- nuclear beta-catenin stimulation ([4]; stimulation, at 2 µM): 3%
- insulin secretion stimulation [5]: 1.4% (inactive)
- viability decrease [6]: 0.2% (inactive)
- tube area decrease [7]: 5.6% (inactive)
- GLP1 secretion stimulation [8]: -1.5% (inactive)
- inhibition of viability [9]: 6.6% (inactive)
- viability decrease (inhibition) [10]: -13.6% (inactive)
- viability decrease (inhibition) [11]: 13.1% (inactive)
- inhibition [12]: 1.94% (inactive)
- fold change [13, 19]: 0.985 (inactive)
- fold change [13, 20]: 1.65
- cell count [13, 21]: 7160
- cell count [13, 22]: 7270
- remaining NAD [15]: 10 nM (inactive)
- luciferase signal [16]: 96 AU (inactive)
- log fold change Tl+ flux (F380Y): 0.0328 (inactive)
- log fold change Tl+ flux (F380Y/beta2Delta): 0.00491 (inactive)
- log fold change Tl+ flux [17]: 0.0102 (inactive)

Compound: c1ccc(-c2ccc(C(c3ccccc3)n3ccnc3)cc2)cc1 (stereo not given)
- inhibition [1]: 12.3% (inactive)
- inhibition [2]: 8.37% (inactive)
- fluorescence ratio [3]: 1.04 (inactive)
- nuclear beta-catenin stimulation ([4]; at 10 µM): -0.1% (inactive)
- nuclear beta-catenin stimulation ([4]; stimulation, at 2 µM): 0.5%
- insulin secretion stimulation [5]: 0.3% (inactive)
- viability decrease [6]: 99.7% (active)
- tube area decrease [7]: 23.9% (inactive)
- GLP1 secretion stimulation [8]: 8.2% (inactive)
- inhibition of viability [9]: 101% (active)
- viability decrease (inhibition) [10]: 141% (active)
- viability decrease (inhibition) [11]: 104% (active)
- inhibition [12]: 12.4% (inactive)
- red/green cell ratio (normalised) ([18]; actives lie on both sides, counts scaled to control wells, 1 = unselective): 1.06 (inactive)
- normalised cell number ([18]; measured here: epithelial PC-3E GFP cell survival): 0.98
- normalised cell number ([18]; measured here: mesenchymal TEM4-18 mCherry cell survival): 1.04
- z-score [14, 23]: -0.456 (inactive) and -0.0732 (inactive) and 0.0643 (inactive)
- z-score [14, 24]: -0.196 and 0.568 and 0.472
- remaining NAD [15]: 10 nM (inactive)
- luciferase signal [16]: 56 AU (inactive)
- log fold change Tl+ flux (F380Y): -0.00418 (inactive)
- log fold change Tl+ flux (F380Y/beta2Delta): 0.0145 (inactive)
- log fold change Tl+ flux [17]: 0.0139 (inactive)
